These results are taken from PubChem BioAssay.

Structures are written as SMILES. The source made the active and inactive calls.

Assay [1] has as its target Albumin (Bos taurus) (UniProt P02769). Description: bovine serum albumin binders on microarray, profiling panel, artefact control for SMM control protein annotation, biochemical, small-molecule microarray, Alexa647 label, 635/667 nm fluorescence (AID 1118).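 Note: score merges 667 nm emission intensity and signal-to-noise per printed compound spot.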 The settings on record: BSA-A647 binding, fluorescence 635 nm, higher = more signal.
The nature of assay [2]: small-molecule microarray binders of probe aXIP, primary screen, biochemical, NeuroSMM set, 635/667 nm fluorescence (AID 1119).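 Note: probe is the protein aXip251-270 applied at 1 µg/mL to compound-printed slides; binding of probe to printed compounds measured as 667 nm fluorescence plus signal to noise.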 Particulars: higher = more signal, called active from +8 up or from −8 down.
Assay [3] in a line: small-molecule binders of probe aNOTCH3, primary screen, biochemical, small-molecule microarray, 635/667 nm fluorescence (AID 1120).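 Note: probe is a biotin-tagged antibody raised against NOTCH3 rather than NOTCH3 protein; score merges spot fluorescence near 667 nm with spot signal to noise.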 The settings on record: higher = more signal.
A short description of assay [4]: small-molecule binders of probe aNOTCH2, primary screen, biochemical, small-molecule microarray, 635/667 nm fluorescence (AID 1121).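 Note: score merges feature fluorescence read at 667 nm with its signal to noise.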 The settings on record: higher = more signal.
Assay [5] concerns the target Carbonic anhydrase 2 (Homo sapiens) (UniProt P00918). Description: CAII small-molecule binders, profiling panel, biochemical, small-molecule microarray, Alexa647-labelled CAII (AID 1122). The settings on record: CAII-A647 binding fluorescence, higher = more signal.
Assay [6] can be described thus: COS7 lysate on small-molecule microarray, probe aHis, 635 nm (AID 1123).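 Note: z-score combines 667nm fluorescence intensity with signal-to-noise per printed compound spot.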 The settings on record: COS7 cell lysate, fluorescence, higher = more signal.
Assay [7] can be described thus: compound binding in COS7 lysate, probe aLAP1, primary screen, cell lysate, small-molecule microarray (AID 1124).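 Note: lysate comes from COS7 cells expressing LAP1 and is applied at 0.3 µg/mL; score merges spot fluorescence near 667 nm with signal-to-noise over triplicate slides.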 Particulars: probe aLAP1, fluorescence, higher = more signal.
Assay [8] concerns Sam68 (KHDRBS1). Description: Sam68 small-molecule binders, primary screen, biochemical, small-molecule microarray, 635 nm fluorescence (AID 1125).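 Note: score merges 667 nm channel intensity with signal to noise over triplicate slides.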 Particulars: small-molecule microarray binding, higher = more signal.
Assay [9] has as its system Chordin-like protein 2 (CHRDL2). Briefly: CHRDL2 small-molecule binders, primary screen, biochemical, small-molecule microarray, 635 nm fluorescence (AID 1126).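 Note: printed compound slides probed with Chrdl2 protein at 4 µg/mL for 1 h at 4 C; score merges 667 nm emission intensity with signal to noise over three replicate slides.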 The settings on record: small-molecule microarray binding, fluorescence 635 nm; higher = more signal.
The target in assay [10] is Concanavalin-A (Canavalia ensiformis) (UniProt P02866). Description: ConA small-molecule binders, primary screen, artefact control for SMM control protein annotation, biochemical, small-molecule microarray, Alexa647 label, 635 nm (AID 1127).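 Note: z combines 667 nm emission intensity with signal-to-noise across three replicate slides.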 Particulars: ConA-A647 binding fluorescence, higher = more signal.
Sequence of Concanavalin-A (Canavalia ensiformis) (P02866 whole entry, looked up): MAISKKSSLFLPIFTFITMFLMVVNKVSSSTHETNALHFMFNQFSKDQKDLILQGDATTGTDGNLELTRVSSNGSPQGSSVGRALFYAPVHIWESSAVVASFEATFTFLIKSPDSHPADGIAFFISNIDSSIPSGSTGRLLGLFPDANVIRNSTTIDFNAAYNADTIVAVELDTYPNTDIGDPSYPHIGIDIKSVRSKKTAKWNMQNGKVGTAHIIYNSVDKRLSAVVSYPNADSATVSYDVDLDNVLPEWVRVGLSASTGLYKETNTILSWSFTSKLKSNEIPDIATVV

Sequence of Albumin (Bos taurus) (P02769 whole entry, looked up): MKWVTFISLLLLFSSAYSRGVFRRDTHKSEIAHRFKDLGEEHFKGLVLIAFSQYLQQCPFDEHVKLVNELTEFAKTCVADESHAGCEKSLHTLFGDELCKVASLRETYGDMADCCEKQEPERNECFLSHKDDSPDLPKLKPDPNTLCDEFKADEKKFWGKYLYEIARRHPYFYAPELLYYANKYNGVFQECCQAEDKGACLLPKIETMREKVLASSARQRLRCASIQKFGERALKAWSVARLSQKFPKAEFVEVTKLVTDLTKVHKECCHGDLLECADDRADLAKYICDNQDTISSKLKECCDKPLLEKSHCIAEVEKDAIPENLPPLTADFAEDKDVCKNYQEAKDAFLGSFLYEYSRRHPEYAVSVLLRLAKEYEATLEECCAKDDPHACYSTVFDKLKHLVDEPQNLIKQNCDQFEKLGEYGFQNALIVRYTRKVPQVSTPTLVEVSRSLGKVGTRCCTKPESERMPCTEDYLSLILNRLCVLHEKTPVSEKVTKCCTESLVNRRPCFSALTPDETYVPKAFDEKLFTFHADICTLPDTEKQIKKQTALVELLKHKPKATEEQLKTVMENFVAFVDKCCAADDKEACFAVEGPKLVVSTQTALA

Regarding `COCCOC(=O)N1C(=O)[C@@]2(c3cc(C#CC4(O)CCCCCC4)ccc31)[C@H](c1ccc(O)cc1)N1[C@H](c3ccccc3)[C@H](c3ccccc3)OC(=O)[C@H]1[C@@H]2C(=O)N1CCCCCCC1`, the composite z-score in assay [1] is 0.304; in assay [3] it was 0.295; in assay [4] it was -0.123; in assay [5] it was 0.267; in assay [6] it was 1.33; in assay [7], 0.855. Further, the composite z-score was found to be 1.24 in assay [8], 0.33 in [9] and 0.423 in assay [10]. In addition, the composite Z-score in assay [2] is -0.0498 (inactive).
Consider `CO[C@H]1O[C@H](CO)[C@@H](OC(=O)Nc2ccccc2)[C@H](OC(=O)Nc2ccccc2)[C@H]1OC(=O)Nc1ccccc1`, for which the composite z-score was 0.729 in assay [1]; -0.0918 in assay [3]; -0.0567 in assay [4]; 0.521 in assay [5]; 2.45 in assay [6]; 0.373 in assay [7]. Further, the composite z-score in assay [8] is 1.3; in assay [9], -0.0958; in assay [10], 1.15. The composite Z-score in assay [2] was -0.375 (inactive).
For `COCCOC(=O)N1C(=O)[C@@]2(c3cc(C#CCC(C(=O)OC)C(=O)OC)ccc31)[C@H](C(=O)Nc1nc3ccccc3s1)[C@H]1C(=O)O[C@H](c3ccccc3)[C@H](c3ccccc3)N1[C@@H]2c1ccc(O)cc1`, the composite z-score in assay [1] was 0.268; in assay [3], 0.512; in [4], -0.0282; in [5], 0.279; in [6] it was 1.13; in assay [7], 0.705. Moreover, the composite z-score in [8] worked out at 1.3; in [9], 1.07; in [10], 1.04. In [2], the composite Z-score is 0.247 (inactive).
Consider `CC(C)C(CO)N1C(=O)[C@@H]2C3C(=O)OCCC/C=C\[C@H]3OC23C=CCN(Cc2ccccc2)C(=O)[C@@H]13` (stereo not given in full), for which the composite z-score in assay [1] is -1.25; in assay [3] it was -0.159; in assay [4], -0.11; in assay [5] it was 0.902; in [6] it was 0.708; in assay [7], 1.5. Besides, the composite z-score is -0.173 in assay [8], -1.11 in assay [9] and -1.67 in assay [10]. Besides, the composite Z-score in [2] was -0.157 (inactive).
On to `CCCN1C(=O)[C@@]2(c3ccc([N+](=O)[O-])cc3)CC(=O)N(CC34CC5CC(CC(C5)C3)C4)[C@@H]2c2ccc(CO)cc21`, for which the composite z-score in [1] was 0.391; in assay [3], 0.056; in assay [4], -0.199; in assay [5], 0.302; in assay [6], 0.634; in assay [7], -0.193. In addition, the composite z-score is -0.83 in assay [8], -0.229 in assay [9] and 0.0674 in [10]. For the same compound, the composite Z-score in assay [2] is -0.316 (inactive).
With `NC(=O)NCC#Cc1ccc2c(c1)[C@]1(C(=O)N2)[C@H](c2ccc(OCCO)cc2)N2[C@H](c3ccccc3)[C@H](c3ccccc3)OC(=O)[C@H]2[C@@H]1C(=O)O`, the composite z-score in assay [1] was 0.544; in [3] it was -0.0918; in [4] it was -0.132; in [5], 0.256; in assay [6], 0.157; in assay [7], -0.23. Besides, the composite z-score was -0.761 in assay [8], -0.736 in [9] and 1.04 in [10]. In addition, in assay [2], the composite Z-score is 0.196 (inactive).
Take `[N-]=[N+]=Nc1ccccc1[C@@H]1OC(c2ccc(OCCCO)cc2)=N[C@]1(CCS(=O)(=O)c1ccccc1)C(=O)NCC(O)CO` (stereo not given in full): the composite z-score is 0.91 in [1]; -0.023 in assay [3]; 0.014 in [4]; 0.564 in assay [5]; 2.5 in assay [6]; 0.649 in [7]. Further, the figures for the composite z-score in assay [8], in [9] and in [10] were 0.885, -0.165 and 0.998, respectively. Moreover, the composite Z-score in assay [2] is 0.339 (inactive).
On to `O=C1[C@@H]2[C@@H](CC(COc3ccccc3)=C([C@H](O)CCc3ccccc3)[C@@H]2CO)C(=O)N1Cc1ccccc1`, for which the composite z-score in assay [1] was 0.574; in [3], 0.15; in [4], -0.148; in assay [5] it was 0.42; in assay [6], 1.05; in [7], 0.424. Moreover, the composite z-score in assay [8] turned out to be 0.582; in [9], 0.249; in assay [10], 0.929. In addition, in assay [2], the composite Z-score is 0.356 (inactive).
With `C=CC1c2cc(O)c(OC)cc2CCN1C` (stereo not given), the composite z-score in assay [1] was 0.582; in [3], -0.136; in assay [4], -0.126; in assay [5] it was 0.886; in assay [6], -0.0207; in assay [7], 0.0879. For the same compound, the composite z-score is -0.589 in [8], -0.644 in assay [9] and -1.24 in assay [10]. The composite Z-score in [2] is 0.694 (inactive).
As to `C[N+](C)(C)CCCC[C@@H]1NC(=O)[C@@H]2C[C@H](C(=O)NCc3ccc(F)cc3)[C@H](c3ccc(O)cc3)N2C1=O`, the composite z-score is -0.635 in assay [1]; -0.307 in [3]; -0.0662 in [4]; 0.413 in assay [5]; 0.933 in assay [6]; 0.873 in [7]. Moreover, the figures for the composite z-score in [8], in assay [9] and in assay [10] were -0.636, 0.189 and 0.607, respectively. In addition, the composite Z-score in [2] was -0.43 (inactive).
Turning to `Cc1ccc(S[C@]2(C(=O)NCCCN(C)C)CC(=O)N(Cc3ccccc3C(F)(F)F)[C@@H]2c2ccc(CO)cc2I)cc1`, the composite z-score in [1] was 0.374; in assay [3] it was -0.422; in assay [4], 0.337; in assay [5] it was 0.792; in [6], 1.36; in assay [7], 1.83. For the same compound, the composite z-score in assay [8] was 0.492; in assay [9], -0.532; in [10], 0.0055. Further, the composite Z-score in assay [2] is -0.755 (inactive).
Turning to `COCCOC(=O)N1C(=O)[C@@]2(c3ccccc31)[C@H](C(=O)N1CCN(c3ncccn3)CC1)[C@H]1C(=O)O[C@H](c3ccccc3)[C@H](c3ccccc3)N1[C@@H]2c1ccccc1OCCO`, the composite z-score is -0.448 in assay [1]; 0.102 in [3]; -0.118 in assay [4]; 0.506 in [5]; 1.19 in assay [6]; 1.37 in assay [7]. Further, the composite z-score is 1.28 in assay [8], 0.761 in [9] and 1.05 in assay [10]. Besides, the composite Z-score in assay [2] is 0.196 (inactive).
For the compound `N#Cc1ccc(-c2cccc(=O)o2)cc1`, the composite z-score was 0.341 in assay [1]; 0.0426 in assay [3]; -0.0928 in assay [4]; 0.0483 in [5]; 0.365 in [6]; -0.0816 in assay [7]. The composite z-score was 0.808 in assay [8], 0.252 in [9] and 0.411 in [10]. Moreover, the composite Z-score in [2] was -0.0662 (inactive).
On to `COCCOC(=O)N1C(=O)[C@@]2(c3cc(C#CCC(C(=O)OC)C(=O)OC)ccc31)[C@H](C(=O)Nc1nc3ccccc3s1)[C@H]1C(=O)O[C@H](c3ccccc3)[C@H](c3ccccc3)N1[C@@H]2c1ccc(OCCO)cc1`, for which the composite z-score in assay [1] was -0.978; in assay [3] it was 0.414; in assay [4] it was 0.0328; in assay [5], 0.487; in assay [6], 1.24; in [7], 0.705. Moreover, the composite z-score in [8] was 1.29; in [9], 1.32; in assay [10], 1.18. In addition, the composite Z-score in [2] was 1.21 (inactive).
Regarding `O=C1[C@H]2C=C(I)[C@H](C[C@@H]2c2ccccc2)[C@@]12CO2`, the composite z-score is -0.406 in assay [1]; -0.0647 in [3]; -0.153 in assay [4]; -0.154 in assay [5]; -0.234 in assay [6]; -0.225 in [7]. Further, the composite z-score in assay [8] was 0.0643; in [9] it was 0.664; in assay [10], -0.267. Also, in [2], the composite Z-score is -0.623 (inactive).
